Assay results: PubChem BioAssay (NCATS)
Inconclusive results are not listed. Where a call stands in place of a potency, no number is given. Active and inactive are the calls of the source. Calls come from the whole dose curve; as a rule, active = well fitted curve in the direction sought with a large enough effect; inconclusive = small, poorly fitted or top-dose-only effect, or another doubt; inactive = no such curve, though single readings can be large; an effect the other way counts as inactive or inconclusive.

Legend:
[1] = qHTS for Inhibitors of Ubiquitin-specific Protease USP2a Using CHOP2 as the Reporter: Cytotox Assay (AID 652170); note: nearly all actives have a fitted effect of over 70% in size; note: potency is the fitted concentration of half-maximal effect
Procedure, shortened: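 Cytotoxicity read as ATP luminescence (CellTiter-Glo) after 72 hr compound treatment at 37 deg C. Cells: HCT116, 600/well in DMEM plus 10% FBS. Normalization between DMSO-treated cells and cell-free wells.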

[2] = target: Ubiquitin carboxyl-terminal hydrolase 2 (Homo sapiens) (UniProt O75604); assay: qHTS for Inhibitors of Ubiquitin-specific Protease USP2a Using CHOP2 as the Reporter: K484 Substrate (AID 652173);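 note: cleavage of internally quenched K48 di-ubiquitin substrate measured as rising fluorescence over time; nearly all actives have a fitted effect of over 70% in size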; note: potency is the fitted concentration of half-maximal effect
Sequence of Ubiquitin carboxyl-terminal hydrolase 2 (Homo sapiens) (O75604 whole entry, looked up): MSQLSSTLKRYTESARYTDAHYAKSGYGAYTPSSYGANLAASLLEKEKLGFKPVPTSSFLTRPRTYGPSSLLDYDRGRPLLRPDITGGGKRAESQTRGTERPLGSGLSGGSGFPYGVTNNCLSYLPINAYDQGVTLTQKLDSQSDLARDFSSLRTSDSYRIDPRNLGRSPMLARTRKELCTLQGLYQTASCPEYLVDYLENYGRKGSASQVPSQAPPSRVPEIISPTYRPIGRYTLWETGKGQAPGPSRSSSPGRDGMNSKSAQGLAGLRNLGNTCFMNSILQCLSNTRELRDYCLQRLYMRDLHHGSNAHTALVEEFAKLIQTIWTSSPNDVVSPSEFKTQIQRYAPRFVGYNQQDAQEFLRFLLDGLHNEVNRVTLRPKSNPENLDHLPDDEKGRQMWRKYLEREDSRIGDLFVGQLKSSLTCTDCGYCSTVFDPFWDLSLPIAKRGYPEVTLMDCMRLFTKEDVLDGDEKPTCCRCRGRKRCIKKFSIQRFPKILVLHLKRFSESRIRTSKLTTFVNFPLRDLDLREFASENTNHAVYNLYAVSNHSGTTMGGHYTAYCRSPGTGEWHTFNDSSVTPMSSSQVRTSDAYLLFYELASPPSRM
Procedure, shortened: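 Kinetic fluorescence (Ex 525/Em 598) tracked cleavage of an internally quenched K48 di-ubiquitin substrate, added as a 100 nM solution. The enzyme was added as a 5 nM USP2 solution before compound pinning, with no-enzyme controls. Buffer: Tris pH 8, beta-mercaptoethanol, CHAPS.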

[3] = target: Calcium and integrin-binding protein 1 (Homo sapiens) (UniProt Q99828); assay: Confirmatory qHTS for Identification of Calcium Integrin Binding Protein 1 (CIB1) Competitor (AID 1508617); note: nearly all actives have a fitted effect of over 65% in size; note: potency is the fitted concentration of half-maximal effect
Sequence of Calcium and integrin-binding protein 1 (Homo sapiens) (Q99828 whole entry, looked up): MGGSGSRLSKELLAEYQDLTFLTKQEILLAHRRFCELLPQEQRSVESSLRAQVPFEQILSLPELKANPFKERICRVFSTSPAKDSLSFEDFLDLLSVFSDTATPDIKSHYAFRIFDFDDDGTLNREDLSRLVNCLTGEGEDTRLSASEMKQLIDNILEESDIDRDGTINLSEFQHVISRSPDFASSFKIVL
Procedure, shortened: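 Confirmatory qHTS measures displacement of a FITC-alphaIIb peptide (100 nM) from CIB1-GST (1 uM) by fluorescence polarization. Calcium-containing HEPES buffer, pH 7.4; two 15 min room-temperature incubations.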

[4] = target: Calcium and integrin-binding protein 1 (Homo sapiens) (UniProt Q99828); assay: Primary qHTS for Identification of Calcium Integrin Binding Protein 1 (CIB1) Competitor (AID 1508620); note: potency is the fitted concentration of half-maximal effect
Procedure, shortened: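 Fluorescence polarization competition: CIB1-GST (1 uM final) preincubated with compound 15 min at room temperature, then FITC-labeled alphaIIb peptide (100 nM final) added for another 15 min. Polarization read at Ex 480/Em 540.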

[5] = qHTS for Inhibitors of Ubiquitin-specific Protease USP2a Using CHOP2 as the Reporter: K633 Counterscreen (AID 652168); note: series mostly up to about 57 µM
Procedure, shortened: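 Detection-system control: fluorescence of K48-linked DiUb-4IQF substrate (100 nM as added) tracked over time, Ex 525/Em 598, with pinned compounds and no enzyme, in pH 8 Tris buffer containing beta-mercaptoethanol and 0.05% Chaps.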

N#Cc1ccc(NS(=O)(=O)c2ccc(NC(=O)Cc3ccc(Cl)c(Cl)c3)cc2)cc1
Potency [1]: inactive | Potency [2]: 7.69 µM (active) | Potency [3]: inactive

NS(=O)(=O)c1ccc(Nc2nc(-c3ccccc3)cs2)cc1
Potency [1]: inactive | Potency [2]: 21.7 µM (active) | Potency [3]: 50.1 µM (active)

O=C(O)c1ccccc1SC1=NS(=O)(=O)c2ccccc21
Potency [3]: inactive | Potency [4]: inactive

Cc1ccc(S(=O)(=O)Nc2ccc(Br)cc2C(=O)Nc2nc(-c3ccccc3)cs2)cc1
outcome [5]: inactive | Potency [1]: 4.69 µM (active) | Potency [2]: 0.968 µM (active) | Potency [3]: inactive

O=[S+]([O-])(NCc1nccs1)c1ccc(Nc2nc(-c3ccccc3)cs2)cc1
outcome [5]: inactive | Potency [1]: inactive | Potency [2]: inactive | Potency [3]: 50.1 µM (active)

Cc1ccc2nc3sc(C(=O)N4CCN(C5CCN(C)CC5)CC4)cc3cc2c1
Potency [4]: inactive

N#Cc1ccc(NS(=O)(=O)c2ccc(NC(=O)Cc3ccc(F)c(Cl)c3)cc2)cc1
Potency [1]: inactive | Potency [2]: 24.3 µM (active) | Potency [3]: inactive

CC(C)(C)CNc1nc(C#N)nc(Nc2ccccc2)n1
Potency [4]: inactive

Cc1cc(C)nc(NC(=S)N2CCN(c3cccc4cnccc34)CC2)c1
Potency [4]: inactive

O=C(O)c1ccc(O)c2ncc(-c3n[nH]nc3-c3ccccc3)cc12
Potency [3]: inactive | Potency [4]: inactive

Cc1ccc(S(=O)(=O)Nc2cc3c(cc2C(=O)Nc2nc(-c4ccccc4)cs2)OCO3)cc1
outcome [5]: inactive | Potency [1]: 16.6 µM (active) | Potency [2]: 1.37 µM (active) | Potency [3]: inactive

CN(C(=O)c1cccs1)c1cccnc1
Potency [3]: 31.6 µM (active) | Potency [4]: 50.1 µM (active)

Cc1cc2c(s1)c1cnn(Cc3ccc(F)cc3)c(=O)c1n2C
Potency [4]: inactive

O=C(Nc1nc(-c2ccccc2)cs1)c1ccncc1NS(=O)(=O)c1cccc2cccnc12
outcome [5]: inactive | Potency [1]: inactive | Potency [2]: 7.69 µM (active) | Potency [3]: 35.5 µM (active)

CC1(C)OB(c2ccc(O)c3ncc(N4CCNCC4)cc23)OC1(C)C
Potency [3]: 31.6 µM (active) | Potency [4]: 50.1 µM (active)

O=c1c2ccccc2nc2sc(Nc3ccc(Oc4ccccc4)cc3)nn12
Potency [4]: inactive

Cc1occc1-c1ccc2ncnc(NCCc3cnc[nH]3)c2c1
Potency [4]: inactive
